Experiment [1] concerns the target Sphingosine kinase 1 (Homo sapiens) (UniProt Q9NYA1). To be noted: at 1 µM.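 Further: mean SPHK1 inhibition value reported from the GSK PKIS kinase panel screen.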
For experiment [2], the target named is T1, Sphingosine kinase 2 (Homo sapiens) (UniProt Q9NRA0).
T1 sequence (whole entry): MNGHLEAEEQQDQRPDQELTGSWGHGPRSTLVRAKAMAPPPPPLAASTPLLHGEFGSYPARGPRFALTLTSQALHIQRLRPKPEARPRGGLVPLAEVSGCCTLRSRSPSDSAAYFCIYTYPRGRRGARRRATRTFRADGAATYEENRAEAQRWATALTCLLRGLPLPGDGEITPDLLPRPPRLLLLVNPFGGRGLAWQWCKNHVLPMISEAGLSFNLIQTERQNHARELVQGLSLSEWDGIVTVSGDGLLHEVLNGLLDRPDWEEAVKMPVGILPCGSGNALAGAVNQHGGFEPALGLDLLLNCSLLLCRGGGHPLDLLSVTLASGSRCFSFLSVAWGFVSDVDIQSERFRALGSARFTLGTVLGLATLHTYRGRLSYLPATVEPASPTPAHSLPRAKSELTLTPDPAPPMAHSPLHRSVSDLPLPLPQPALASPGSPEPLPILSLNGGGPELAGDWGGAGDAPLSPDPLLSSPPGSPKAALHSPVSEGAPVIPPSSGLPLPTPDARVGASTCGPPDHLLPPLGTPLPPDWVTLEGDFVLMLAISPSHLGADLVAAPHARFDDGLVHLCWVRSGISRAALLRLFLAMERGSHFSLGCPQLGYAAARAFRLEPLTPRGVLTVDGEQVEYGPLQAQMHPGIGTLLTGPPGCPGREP
The conditions noted are these: at 0.1 µM.

In experiment [3] the target is T1, Sphingosine kinase 2 (Homo sapiens). The conditions noted are these: at 1 µM.
The target in experiment [4] is Casein kinase II subunit alpha (Homo sapiens) (UniProt P68400). To be noted: at 0.1 µM.
Casein kinase II subunit alpha (Homo sapiens), sequence (P68400 whole entry, looked up): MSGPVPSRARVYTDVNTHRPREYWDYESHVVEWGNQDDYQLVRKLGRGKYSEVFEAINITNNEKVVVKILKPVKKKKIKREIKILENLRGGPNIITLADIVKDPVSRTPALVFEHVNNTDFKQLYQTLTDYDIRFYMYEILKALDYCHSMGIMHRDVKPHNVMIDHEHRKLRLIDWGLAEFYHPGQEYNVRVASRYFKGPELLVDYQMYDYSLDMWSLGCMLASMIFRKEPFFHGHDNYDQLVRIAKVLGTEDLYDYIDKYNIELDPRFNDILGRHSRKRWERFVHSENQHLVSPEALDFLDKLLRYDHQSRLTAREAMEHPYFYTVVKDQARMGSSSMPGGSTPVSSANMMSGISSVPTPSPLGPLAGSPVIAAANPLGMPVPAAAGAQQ
For experiment [5] the target is unchanged. The conditions noted are these: at 1 µM.
For experiment [6], the target named is T2, Inhibitor of nuclear factor kappa-B kinase subunit alpha (Homo sapiens) (UniProt O15111).
T2 sequence (whole entry): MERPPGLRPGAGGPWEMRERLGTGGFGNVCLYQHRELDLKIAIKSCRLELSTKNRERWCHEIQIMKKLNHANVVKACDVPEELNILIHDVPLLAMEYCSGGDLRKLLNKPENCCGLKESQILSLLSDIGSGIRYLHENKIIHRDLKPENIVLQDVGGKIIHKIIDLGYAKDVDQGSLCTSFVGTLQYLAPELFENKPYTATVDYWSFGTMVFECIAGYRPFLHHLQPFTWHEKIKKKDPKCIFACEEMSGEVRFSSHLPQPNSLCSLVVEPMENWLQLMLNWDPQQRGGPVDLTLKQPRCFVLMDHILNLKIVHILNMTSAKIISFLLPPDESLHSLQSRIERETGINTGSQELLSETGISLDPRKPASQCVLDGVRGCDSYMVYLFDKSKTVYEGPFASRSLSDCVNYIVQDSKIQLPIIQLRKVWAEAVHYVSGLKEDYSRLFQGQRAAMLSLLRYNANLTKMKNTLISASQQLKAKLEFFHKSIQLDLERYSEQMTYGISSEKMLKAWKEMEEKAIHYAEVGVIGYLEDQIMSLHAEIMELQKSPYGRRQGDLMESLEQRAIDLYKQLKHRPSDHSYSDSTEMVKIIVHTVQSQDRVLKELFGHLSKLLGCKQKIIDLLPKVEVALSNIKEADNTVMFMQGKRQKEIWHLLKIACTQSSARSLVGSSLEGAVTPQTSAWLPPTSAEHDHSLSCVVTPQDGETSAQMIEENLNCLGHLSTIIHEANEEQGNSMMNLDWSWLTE
The conditions noted are these: at 0.1 µM.

The target in experiment [7] is T2, Inhibitor of nuclear factor kappa-B kinase subunit alpha (Homo sapiens). To be noted: at 1 µM.
Experiment [8] concerns the target T3, Inhibitor of nuclear factor kappa-B kinase subunit beta (Homo sapiens) (UniProt O14920).
T3 sequence (whole entry): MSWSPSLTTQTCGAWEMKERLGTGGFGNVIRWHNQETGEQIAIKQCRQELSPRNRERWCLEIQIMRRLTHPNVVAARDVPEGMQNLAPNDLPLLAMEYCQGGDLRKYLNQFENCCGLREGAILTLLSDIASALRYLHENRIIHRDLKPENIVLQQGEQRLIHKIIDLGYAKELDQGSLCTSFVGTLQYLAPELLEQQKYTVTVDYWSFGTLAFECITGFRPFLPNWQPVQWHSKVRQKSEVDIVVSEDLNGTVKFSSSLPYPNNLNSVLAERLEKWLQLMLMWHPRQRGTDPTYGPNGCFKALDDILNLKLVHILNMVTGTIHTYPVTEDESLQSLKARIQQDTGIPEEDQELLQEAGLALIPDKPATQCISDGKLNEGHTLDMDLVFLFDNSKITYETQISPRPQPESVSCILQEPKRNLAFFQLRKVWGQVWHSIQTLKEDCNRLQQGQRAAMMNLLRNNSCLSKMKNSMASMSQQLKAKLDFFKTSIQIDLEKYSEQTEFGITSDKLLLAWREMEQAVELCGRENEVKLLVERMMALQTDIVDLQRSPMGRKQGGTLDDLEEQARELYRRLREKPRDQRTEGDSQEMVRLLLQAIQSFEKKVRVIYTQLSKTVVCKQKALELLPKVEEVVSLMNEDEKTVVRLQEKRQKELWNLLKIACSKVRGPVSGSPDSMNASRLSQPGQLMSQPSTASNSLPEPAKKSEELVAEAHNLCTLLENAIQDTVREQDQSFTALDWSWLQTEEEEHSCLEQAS
The conditions noted are these: at 0.1 µM.

Experiment [9] concerns the target T3, Inhibitor of nuclear factor kappa-B kinase subunit beta (Homo sapiens). The conditions noted are these: at 1 µM.
Experiment [10] has as its target T4, Inhibitor of nuclear factor kappa-B kinase subunit epsilon (Homo sapiens) (UniProt Q14164).
T4 sequence (whole entry): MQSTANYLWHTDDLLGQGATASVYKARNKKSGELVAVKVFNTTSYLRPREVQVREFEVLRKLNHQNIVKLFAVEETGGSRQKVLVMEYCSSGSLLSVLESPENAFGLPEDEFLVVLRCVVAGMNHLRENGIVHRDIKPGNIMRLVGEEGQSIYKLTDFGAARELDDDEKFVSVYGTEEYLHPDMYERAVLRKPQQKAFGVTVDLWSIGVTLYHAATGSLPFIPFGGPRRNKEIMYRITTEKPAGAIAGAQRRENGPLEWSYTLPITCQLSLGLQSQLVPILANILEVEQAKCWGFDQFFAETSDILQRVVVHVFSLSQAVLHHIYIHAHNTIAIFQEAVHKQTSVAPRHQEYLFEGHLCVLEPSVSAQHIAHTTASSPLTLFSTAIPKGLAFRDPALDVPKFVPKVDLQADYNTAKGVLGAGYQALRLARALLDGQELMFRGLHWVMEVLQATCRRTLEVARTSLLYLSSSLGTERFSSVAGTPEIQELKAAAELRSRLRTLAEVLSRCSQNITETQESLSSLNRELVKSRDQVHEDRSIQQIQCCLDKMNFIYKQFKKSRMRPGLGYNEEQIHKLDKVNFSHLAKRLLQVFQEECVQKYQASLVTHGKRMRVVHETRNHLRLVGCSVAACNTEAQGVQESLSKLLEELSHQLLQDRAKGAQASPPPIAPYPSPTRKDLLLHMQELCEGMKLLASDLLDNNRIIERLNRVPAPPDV
To be noted: at 0.1 µM.

The target in experiment [11] is T4, Inhibitor of nuclear factor kappa-B kinase subunit epsilon (Homo sapiens). The conditions noted are these: at 1 µM.
Experiment [12] has as its target T5, Serine/threonine-protein kinase Nek1 (Homo sapiens) (UniProt Q96PY6).
T5 sequence (whole entry): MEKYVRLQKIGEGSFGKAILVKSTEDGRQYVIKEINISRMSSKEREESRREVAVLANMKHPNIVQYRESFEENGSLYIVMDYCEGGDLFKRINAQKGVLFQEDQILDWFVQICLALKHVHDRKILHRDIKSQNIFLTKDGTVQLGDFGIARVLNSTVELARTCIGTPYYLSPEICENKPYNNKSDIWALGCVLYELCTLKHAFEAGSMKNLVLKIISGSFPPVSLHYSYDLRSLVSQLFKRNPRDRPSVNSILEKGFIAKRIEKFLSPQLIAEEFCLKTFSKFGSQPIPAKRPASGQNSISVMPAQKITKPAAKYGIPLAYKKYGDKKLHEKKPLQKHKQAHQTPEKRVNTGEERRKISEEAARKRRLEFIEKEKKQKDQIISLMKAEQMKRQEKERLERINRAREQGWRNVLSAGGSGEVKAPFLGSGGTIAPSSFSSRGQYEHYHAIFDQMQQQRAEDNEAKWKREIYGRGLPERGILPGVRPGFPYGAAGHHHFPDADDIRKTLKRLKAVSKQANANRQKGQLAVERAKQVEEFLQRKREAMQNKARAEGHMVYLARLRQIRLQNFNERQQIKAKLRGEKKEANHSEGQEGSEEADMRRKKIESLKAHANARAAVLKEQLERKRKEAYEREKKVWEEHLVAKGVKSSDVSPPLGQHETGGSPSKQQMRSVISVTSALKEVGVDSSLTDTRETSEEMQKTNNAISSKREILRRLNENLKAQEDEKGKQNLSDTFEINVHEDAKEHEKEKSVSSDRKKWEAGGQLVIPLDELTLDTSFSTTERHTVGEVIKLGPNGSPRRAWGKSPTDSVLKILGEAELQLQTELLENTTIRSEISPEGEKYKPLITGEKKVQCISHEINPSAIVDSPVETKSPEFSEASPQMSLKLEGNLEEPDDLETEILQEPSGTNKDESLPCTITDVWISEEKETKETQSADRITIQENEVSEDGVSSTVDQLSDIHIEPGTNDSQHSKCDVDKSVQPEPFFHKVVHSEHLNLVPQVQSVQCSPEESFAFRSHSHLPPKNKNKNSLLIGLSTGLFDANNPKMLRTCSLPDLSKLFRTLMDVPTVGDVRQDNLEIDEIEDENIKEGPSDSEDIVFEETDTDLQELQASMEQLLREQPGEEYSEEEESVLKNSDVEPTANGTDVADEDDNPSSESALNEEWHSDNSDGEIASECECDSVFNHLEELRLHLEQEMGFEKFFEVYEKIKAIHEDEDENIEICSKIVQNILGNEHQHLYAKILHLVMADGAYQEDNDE
To be noted: at 0.1 µM.

The target in experiment [13] is T5, Serine/threonine-protein kinase Nek1 (Homo sapiens). The conditions noted are these: at 1 µM.
Experiment [14] addresses T6, Serine/threonine-protein kinase Nek2 (Homo sapiens) (UniProt P51955).
T6 sequence (whole entry): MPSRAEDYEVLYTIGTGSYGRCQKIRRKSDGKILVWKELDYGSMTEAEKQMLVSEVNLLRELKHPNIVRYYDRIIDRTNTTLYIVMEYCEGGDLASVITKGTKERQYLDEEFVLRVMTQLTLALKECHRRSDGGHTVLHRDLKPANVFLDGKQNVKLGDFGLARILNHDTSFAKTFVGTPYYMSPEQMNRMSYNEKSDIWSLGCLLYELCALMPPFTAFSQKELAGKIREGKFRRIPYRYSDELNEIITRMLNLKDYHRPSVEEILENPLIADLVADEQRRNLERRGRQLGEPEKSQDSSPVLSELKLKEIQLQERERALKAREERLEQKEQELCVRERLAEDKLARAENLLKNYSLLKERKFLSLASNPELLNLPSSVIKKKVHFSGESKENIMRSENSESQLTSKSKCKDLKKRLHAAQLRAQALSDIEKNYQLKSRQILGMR
To be noted: at 0.1 µM.

Experiment [15] has as its target T6, Serine/threonine-protein kinase Nek2 (Homo sapiens). The conditions noted are these: at 1 µM.
The target of experiment [16] is Serine/threonine-protein kinase Nek6 (Homo sapiens) (UniProt Q9HC98). The conditions noted are these: at 0.1 µM.
Serine/threonine-protein kinase Nek6 (Homo sapiens), sequence (Q9HC98 whole entry): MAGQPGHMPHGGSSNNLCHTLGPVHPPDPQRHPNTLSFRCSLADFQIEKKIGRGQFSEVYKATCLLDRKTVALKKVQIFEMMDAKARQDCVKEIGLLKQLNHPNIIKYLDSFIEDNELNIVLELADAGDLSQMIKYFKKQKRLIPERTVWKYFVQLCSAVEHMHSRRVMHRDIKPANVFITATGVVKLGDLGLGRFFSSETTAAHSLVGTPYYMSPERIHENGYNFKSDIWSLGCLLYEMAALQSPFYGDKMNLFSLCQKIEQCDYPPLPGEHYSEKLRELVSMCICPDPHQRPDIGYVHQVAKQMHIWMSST
Experiment [17] shares this target. The conditions noted are these: at 1 µM.
Experiment [18] concerns the target Serine/threonine-protein kinase Nek7 (Homo sapiens) (UniProt Q8TDX7). The conditions noted are these: at 0.1 µM.
For experiment [19] the target is unchanged. To be noted: at 1 µM.
For experiment [20], the target named is T7, Serine/threonine-protein kinase Nek9 (Homo sapiens) (UniProt Q8TD19).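 Further: reported value is the mean percent inhibition of NEK9.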
T7 sequence (whole entry): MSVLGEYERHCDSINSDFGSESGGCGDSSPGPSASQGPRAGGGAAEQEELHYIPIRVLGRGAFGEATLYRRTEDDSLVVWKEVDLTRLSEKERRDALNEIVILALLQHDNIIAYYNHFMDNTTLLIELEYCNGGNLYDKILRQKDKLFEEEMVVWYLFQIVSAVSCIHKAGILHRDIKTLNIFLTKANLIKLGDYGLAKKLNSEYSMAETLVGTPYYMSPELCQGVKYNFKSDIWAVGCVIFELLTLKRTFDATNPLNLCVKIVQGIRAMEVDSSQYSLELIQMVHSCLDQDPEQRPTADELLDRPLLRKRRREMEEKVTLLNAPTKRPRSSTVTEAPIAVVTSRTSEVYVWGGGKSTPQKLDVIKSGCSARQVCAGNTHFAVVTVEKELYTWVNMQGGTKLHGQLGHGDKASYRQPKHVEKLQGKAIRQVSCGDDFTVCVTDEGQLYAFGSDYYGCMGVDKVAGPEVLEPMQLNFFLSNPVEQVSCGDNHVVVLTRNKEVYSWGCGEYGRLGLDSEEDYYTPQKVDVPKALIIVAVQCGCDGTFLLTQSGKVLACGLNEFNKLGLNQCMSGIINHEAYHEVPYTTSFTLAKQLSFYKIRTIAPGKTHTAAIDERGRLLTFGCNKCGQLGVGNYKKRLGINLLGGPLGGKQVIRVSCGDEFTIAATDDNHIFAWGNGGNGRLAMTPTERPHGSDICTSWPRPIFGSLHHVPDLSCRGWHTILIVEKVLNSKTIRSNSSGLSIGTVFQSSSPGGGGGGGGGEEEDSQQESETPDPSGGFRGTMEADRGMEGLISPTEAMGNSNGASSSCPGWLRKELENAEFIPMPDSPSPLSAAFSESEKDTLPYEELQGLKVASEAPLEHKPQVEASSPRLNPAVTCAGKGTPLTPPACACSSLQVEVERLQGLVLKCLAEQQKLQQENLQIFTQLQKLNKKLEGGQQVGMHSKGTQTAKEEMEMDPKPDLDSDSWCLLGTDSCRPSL
To be noted: at 0.1 µM.

The text below walks through data of ChEMBL document CHEMBL1961873, “Compounds: GSK PKIS; Assays: Nanosyn kinase panel” (2012).

Serine/threonine-protein kinase Nek7 (Homo sapiens), sequence (Q8TDX7 whole entry, looked up): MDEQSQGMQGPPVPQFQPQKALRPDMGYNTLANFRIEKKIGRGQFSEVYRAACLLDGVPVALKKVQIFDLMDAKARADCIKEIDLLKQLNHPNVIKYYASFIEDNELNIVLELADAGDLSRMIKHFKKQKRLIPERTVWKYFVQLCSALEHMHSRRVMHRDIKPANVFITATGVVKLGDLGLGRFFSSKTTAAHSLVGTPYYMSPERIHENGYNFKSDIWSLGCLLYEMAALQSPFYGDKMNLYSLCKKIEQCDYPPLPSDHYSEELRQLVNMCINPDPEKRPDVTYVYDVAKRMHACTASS
Sphingosine kinase 1 (Homo sapiens), sequence (Q9NYA1 whole entry): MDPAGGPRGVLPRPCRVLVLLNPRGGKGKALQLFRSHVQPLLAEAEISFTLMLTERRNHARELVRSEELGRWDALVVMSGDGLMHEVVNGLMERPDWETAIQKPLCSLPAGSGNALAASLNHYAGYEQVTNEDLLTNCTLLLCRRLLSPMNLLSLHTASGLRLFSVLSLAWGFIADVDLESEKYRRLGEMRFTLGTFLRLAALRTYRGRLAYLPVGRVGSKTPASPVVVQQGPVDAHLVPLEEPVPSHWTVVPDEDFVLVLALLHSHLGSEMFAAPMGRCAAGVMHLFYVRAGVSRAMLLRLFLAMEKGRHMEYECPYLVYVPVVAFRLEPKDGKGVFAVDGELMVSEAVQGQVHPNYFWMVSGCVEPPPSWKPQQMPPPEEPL

Regarding `c1cnn2ncc(-c3ccnc(NCCCN4CCOCC4)n3)c2c1`, the inhibition in experiment [1] was -3.67%; in experiment [2] it was 2.35%; in experiment [3], 0%; in experiment [4], 1.83%; in experiment [5], 4.66%; in experiment [6], 8.06%. Besides, the inhibition in [7] was determined as 9.01%; in experiment [8] it was 5.79%; in experiment [9], 4.44%; in experiment [10], 9.87%; in experiment [11] it was 13.4%; in experiment [12], 1.91%. In addition, the inhibition in experiment [13] is 0.27%; in [14], 4.15%; in experiment [15], 4.3%; in experiment [16], 0.45%; in [17], 2.66%; in experiment [18], 5.96%. Further, the inhibition in [19] turned out to be 1.47%; in experiment [20] it was 14.8%.
